RORgamma inh: ROR gamma (mouse) transcription inhibition; Potency, µM (titrated, usually from 53.6 µM), usual class: inhibitors; P51450; Drosophila S2 Gal4-RORgamma UAS-luciferase reporter, 20 h; 310,000 tested, 5.4% active; further: nearly all actives have a fitted effect of over 60% in size
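Stably transfected Drosophila Schneider cells are the test system, with ROR gamma fused to Gal4 and luciferase under UAS control; luminescence is read after 20 hr of 700 uM copper sulfate induction at ambient temperature.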
DT40 TDP1 CPT: DT40-hTDP1 cell growth loss with CPT; chicken DT40 Tdp1-/-;hTDP1 cells + 20 nM CPT, ATP luminescence, 48 h; 420,000 tested, 12% active; AID 686979; Potency, µM (titrated, usually from 46.2 µM), actives largely listed as inhibitors; further: nearly all actives have a fitted effect of over 55% in size
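Chicken DT40 Tdp1-/- cells complemented with human TDP1, 400 cells/well, exposed to compounds plus 20 nM camptothecin for at least 48 h at 37 C; viability read as ATP content by CellTiter-Glo luminescence.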
TDP1 block: inhibitors of human tyrosyl-DNA phosphodiesterase TDP1; 350,000 tested, 0.28% active; Q9NUW8; recombinant TDP1, AlphaScreen DNA substrate cleavage; Potency, µM (titrated, usually from 130 µM), most hits filed as inhibitors; further: nearly all actives have a fitted effect of over 40% in size
Target sequence (Q9NUW8 whole entry, looked up): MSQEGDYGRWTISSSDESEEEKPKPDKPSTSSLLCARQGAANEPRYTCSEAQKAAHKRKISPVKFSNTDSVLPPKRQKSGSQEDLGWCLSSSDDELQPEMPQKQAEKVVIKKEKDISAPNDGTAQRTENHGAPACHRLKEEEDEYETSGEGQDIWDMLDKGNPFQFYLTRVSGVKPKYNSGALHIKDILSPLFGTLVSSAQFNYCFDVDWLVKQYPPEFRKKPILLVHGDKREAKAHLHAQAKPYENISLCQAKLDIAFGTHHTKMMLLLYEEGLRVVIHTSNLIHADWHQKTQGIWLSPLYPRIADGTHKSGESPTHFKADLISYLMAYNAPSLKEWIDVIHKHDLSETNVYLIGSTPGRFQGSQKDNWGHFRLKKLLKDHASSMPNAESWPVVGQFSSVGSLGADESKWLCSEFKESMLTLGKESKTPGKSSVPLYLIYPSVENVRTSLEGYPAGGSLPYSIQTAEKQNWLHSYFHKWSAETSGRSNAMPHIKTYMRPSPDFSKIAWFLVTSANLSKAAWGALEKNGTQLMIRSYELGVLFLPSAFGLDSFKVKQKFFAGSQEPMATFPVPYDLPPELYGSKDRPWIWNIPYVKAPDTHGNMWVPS
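Tdp1 1 nM final; 15 min RT w/ cpd; substrate 15 nM, 5 min; beads 10 ug/ml, 10 min; AlphaScreen read. Neg ctrl: no enzyme.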
Gal4-VP16 FLuc: counter-screen for ROR gamma inhibitors: Gal4-VP16 reporter | Drosophila S2 Gal4-VP16 UAS-luciferase, luminescence, 20 h | Potency, µM (highest dose often 53.6 µM), usual class: inhibitors | 310,000 tested, 3.5% active | AID 2546;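 further: Gal4-VP16 expression switched on by copper sulfate through the metallothionein promoter; nearly all actives have a fitted effect of over 50% in size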
TDP1 cell noCPT: qHTS for Inhibitors of human tyrosyl-DNA phosphodiesterase 1 (TDP1): qHTS in cells in absence of CPT. AID 686978, 2013. 420,000 tested, 15% active. DT40 Tdp1-/- hTDP1 cells, no CPT, ATP luminescence, 48 h. Potency, µM (doses to about 46.2 µM), actives largely listed as inhibitors; further: nearly all actives have a fitted effect of over 55% in size
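Cells were dispensed at 400 per well, compounds added by pin tool, plates incubated ≥48 hr at 37 °C, then CellTiter-Glo added for 30 min at room temperature before luminescence reading. Line: DT40 Tdp1-/- complemented with hTDP1; camptothecin omitted.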
Hits are given with their value; [ ] = remark or other dose. This is a sample that favours compounds with a hit; in the whole collection about 19% have one here. The call rests on the fitted dose curve; in most records, active means well fitted curve in the direction sought with a large enough effect; inconclusive means small, poorly fitted or top-dose-only effect, or another doubt; inactive means no such curve, though single readings can be large; an effect the other way counts as inactive or inconclusive.

How did CCC(=O)Nc1ccccc1-c1nc2ccccc2n(Cc2cccc(Br)c2)c1=O do in these assays?
DT40 TDP1 CPT: inactive; TDP1 block: inactive; TDP1 cell noCPT: inactive

How did CCOc1ccc(N2CC(C(=O)Nc3cc(Cl)ccc3-n3cncn3)CC2=O)cc1 (stereo not given) do in these assays?
DT40 TDP1 CPT: inactive; TDP1 cell noCPT: inactive

Results for COc1ccc(CCNc2cc(C)nc3c(-c4ccccc4)c(C)nn23)cc1OC ?
RORgamma inh: inactive; DT40 TDP1 CPT: inconclusive; TDP1 block: inactive; Gal4-VP16 FLuc: inactive; TDP1 cell noCPT: 16µM

What do the screens show for `Cn1c(N)c(C(=O)COC(=O)/C=C/c2cccc(F)c2)c(=O)n(C)c1=O`?
DT40 TDP1 CPT: inactive; TDP1 block: inactive; TDP1 cell noCPT: inactive

Results for CC(=O)c1cccc(NC(=O)C(C)OC(=O)CCn2c(C)csc2=O)c1 (stereo not given) ?
DT40 TDP1 CPT: inactive; TDP1 block: inactive; TDP1 cell noCPT: inactive

What do the screens show for `CC(C)C(=O)Nc1c(C(=O)N2CCN(c3ncccn3)CC2)oc2ccccc12`?
RORgamma inh: inactive; DT40 TDP1 CPT: inactive; TDP1 block: inactive; Gal4-VP16 FLuc: inactive; TDP1 cell noCPT: inactive

What do the screens show for `COc1ccccc1N1CCN(C(c2ccc(Cl)cc2)c2nnnn2C(C)(C)C)CC1` (stereo not given)?
RORgamma inh: inactive; DT40 TDP1 CPT: inconclusive; TDP1 block: inactive; Gal4-VP16 FLuc: 22µM; TDP1 cell noCPT: inconclusive

How did CCCCC(=O)Nc1nc(-c2ccc(S(=O)(=O)N3CCOCC3)cc2)cs1 do in these assays?
RORgamma inh: inactive; DT40 TDP1 CPT: inconclusive; TDP1 block: inactive; Gal4-VP16 FLuc: inactive; TDP1 cell noCPT: 18µM

Results for COc1ccccc1CNC(=O)CN1c2cccc3cccc(c23)S1(=O)=O ?
DT40 TDP1 CPT: inactive; TDP1 block: inactive; TDP1 cell noCPT: inactive

Results for O=S(=O)(Nc1ncccn1)c1ccc(NC(=S)Nc2cccc(Cl)c2)cc1 ?
RORgamma inh: 11µM; TDP1 block: inactive; Gal4-VP16 FLuc: inconclusive

What do the screens show for `CCCCc1c(CCC)c(=N)c2ccccc2n1C`?
RORgamma inh: inactive; DT40 TDP1 CPT: 23µM; TDP1 block: inactive; Gal4-VP16 FLuc: inactive; TDP1 cell noCPT: 5.2µM

What do the screens show for `COc1ccc(-c2nc(CCl)cs2)cc1OC`?
RORgamma inh: inactive; DT40 TDP1 CPT: 4.6µM; TDP1 block: inactive; Gal4-VP16 FLuc: inactive; TDP1 cell noCPT: 12µM

Results for ClCCn1c(CCl)nc2ccc(Cl)cc21 ?
DT40 TDP1 CPT: inconclusive; TDP1 cell noCPT: 16µM

Results for O=c1c2ccccc2nc2c3ccccc3c(NCc3cccnc3)nn12 ?
RORgamma inh: inactive; DT40 TDP1 CPT: inactive; TDP1 block: inactive; Gal4-VP16 FLuc: inactive; TDP1 cell noCPT: inactive

What do the screens show for `CN(C)C=Nc1nonc1-c1ncn[nH]1`?
RORgamma inh: inactive; DT40 TDP1 CPT: inactive; TDP1 block: inactive; Gal4-VP16 FLuc: inactive; TDP1 cell noCPT: inactive

How did COC(=O)c1sccc1NC(=O)CC1C(=O)NCCN1C(=O)c1ccc(C)c(C)c1 (stereo not given) do in these assays?
RORgamma inh: inactive; DT40 TDP1 CPT: inactive; TDP1 block: inactive; Gal4-VP16 FLuc: inactive; TDP1 cell noCPT: inactive

Results for COc1ccc(NC(=O)CSc2ccc3ccccc3c2)cc1S(=O)(=O)N1CCCCC1 ?
RORgamma inh: inconclusive; DT40 TDP1 CPT: 23µM; TDP1 block: inactive; Gal4-VP16 FLuc: inactive; TDP1 cell noCPT: 16µM

Results for CCOC(=O)c1ccc(NC(=O)CSc2nc3cccnc3n2C)cc1 ?
RORgamma inh: inconclusive; DT40 TDP1 CPT: inconclusive; TDP1 block: inactive; Gal4-VP16 FLuc: inconclusive; TDP1 cell noCPT: 21µM

What do the screens show for `COc1ccc(Cl)cc1NC(=O)COC(=O)c1cc(C)oc1C`?
DT40 TDP1 CPT: inconclusive; TDP1 block: inactive; TDP1 cell noCPT: 3.3µM

What do the screens show for `O=C1NCCOC(=O)[C@H](Cc2ccc(F)cc2)C/C=C\C[C@@H]1CC(=O)N(CCO)Cc1ccccc1`?
DT40 TDP1 CPT: 13µM; TDP1 block: inactive; TDP1 cell noCPT: 12µM

How did Cc1cc(Nc2cccc(C(F)(F)F)c2)nc2ccc(NC(=O)c3ccc(N(C)C)cc3)cc12 do in these assays?
DT40 TDP1 CPT: 5.2µM; TDP1 block: inactive; TDP1 cell noCPT: 4.6µM

How did Cc1ccc(NC(=S)Nc2ccc(S(=O)(=O)Nc3ncccn3)cc2)cc1Cl do in these assays?
RORgamma inh: 32µM; TDP1 block: inactive; Gal4-VP16 FLuc: inconclusive

How did CC(C)(C)NC(=O)C(=O)NNC(=O)c1ccc(C(C)(C)C)cc1 do in these assays?
RORgamma inh: 8.9µM; DT40 TDP1 CPT: inconclusive; TDP1 block: inactive; Gal4-VP16 FLuc: inconclusive; TDP1 cell noCPT: inconclusive

What do the screens show for `C=CC[C@H](CC(=O)N(CCO)Cc1ccccc1)C(=O)NCCOC(=O)[C@H](CC=C)CC(=O)OC(C)(C)C`?
DT40 TDP1 CPT: 16.4µM; TDP1 block: inactive; TDP1 cell noCPT: 20.6µM

What do the screens show for `O=C(Nc1c(-c2ccccc2)nc2ccccn12)c1ccco1`?
RORgamma inh: inactive; DT40 TDP1 CPT: inactive; TDP1 block: inactive; Gal4-VP16 FLuc: inactive; TDP1 cell noCPT: inactive

What do the screens show for `O=C(CSc1nc2c(oc3ccccc32)c(=O)[nH]1)Nc1cccc(Cl)c1`?
DT40 TDP1 CPT: inconclusive; TDP1 block: inactive; TDP1 cell noCPT: inactive

What do the screens show for `COCC(=O)N(Cc1nc2sc(C)c(C)c2c(=O)[nH]1)C1CCCCC1`?
RORgamma inh: inactive; DT40 TDP1 CPT: inactive; TDP1 block: inactive; Gal4-VP16 FLuc: inactive; TDP1 cell noCPT: inactive

How did Cc1ccc(S(=O)(=O)N2[C@@H](c3ccc(C#N)cc3)C(C(=O)O)=C[C@H]2CC2CCCC2)cc1 do in these assays?
DT40 TDP1 CPT: inconclusive; TDP1 block: inactive; TDP1 cell noCPT: inconclusive

What do the screens show for `COc1ccc(C2=NOC(C(=O)Nc3ccc4c(c3)OCCO4)C2)cc1OC` (stereo not given)?
RORgamma inh: inactive; DT40 TDP1 CPT: inactive; Gal4-VP16 FLuc: inactive; TDP1 cell noCPT: inactive

What do the screens show for `COc1ccc(N2CCN(C(c3cc(OC)ccc3OC)c3nnnn3CC3CCCO3)CC2)cc1` (stereo not given)?
RORgamma inh: inactive; DT40 TDP1 CPT: inactive; TDP1 block: inactive; Gal4-VP16 FLuc: inactive; TDP1 cell noCPT: inactive

How did Cc1sc2nc(CN(Cc3cccs3)C(=O)NC3CCCCC3)[nH]c(=O)c2c1C do in these assays?
RORgamma inh: inactive; DT40 TDP1 CPT: 23µM; TDP1 block: inactive; Gal4-VP16 FLuc: inactive; TDP1 cell noCPT: inconclusive

What do the screens show for `COc1ccc(OC)c(NC(=O)COC(=O)c2cc3c(s2)CCC3)c1`?
RORgamma inh: inactive; DT40 TDP1 CPT: inactive; TDP1 block: 2.8µM; Gal4-VP16 FLuc: inactive; TDP1 cell noCPT: inactive

Compound activity deposited in PubChem BioAssay by National Center for Advancing Translational Sciences (NCATS).
